Laboratory results from PubChem BioAssay AID1159580 (chemical genetic matrix, 2015).
Several values for one entry are separate records, joined by “and”; a condition that tells them apart may be missing. Equal values may be shown once. Hit rate of the full screen: of about 5,500 compounds, about 2,000 (36%) were called active. About 18% were inconclusive and are not listed. Rule as the data show it: active = normalized growth mostly below about 0.91 (no sharp cut-off); inconclusive = no clear call, values can overlap the other calls; inactive = mostly above about 0.92. This is one part of the list.

Test: chemical genetic growth profiling, strain panel (AID 1159580);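 also: tested at 20 µM; growth read once vehicle control cultures reached saturation at 30 °C; 1 = growth at the plate median or of vehicle wells; lower values mean less growth of the strain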
Conditions: S. cerevisiae deletion strains, growth OD

Measured: normalized growth

COC(=O)C1=CCCN(C)C1
inactive: locus YAL013W, strain DEP1, hits give low values 1 and 1.01 | locus YAL021C, strain ccr4, hits give low values 1.03 | locus YAL026C, strain drs2, hits give low values 1.02 | locus YAL030W, strain snc1, hits give low values 1 | locus YAL040C, strain CLN3, hits give low values 0.997 | locus YBL061C, strain skt5, hits give low values 1.02 | locus YBR009C, strain hhf1, hits give low values 0.986 | locus YBR021W, strain FUR4, hits give low values 1 | locus YBR023C, strain chs3, hits give low values 1.02 | locus YBR171W, strain sec66, hits give low values 1.02 | locus YBR229C, strain ROT2, hits give low values 0.954 | locus YBR231C, strain swc5, hits give low values 0.999 | locus YBR279W, strain paf1, hits give low values 1.02 | locus YCL011C, strain gbp2, hits give low values 1.01 | locus YCL016C, strain dcc1, hits give low values 1.02 | locus YCL029C, strain bik1, hits give low values 0.983 | locus YCL069W, strain vba3, hits give low values 0.988 | locus YCR088W, strain abp1, hits give low values 1.01 | locus YDL005C, strain med2, hits give low values 0.998 | locus YDL035C, strain GPR1, hits give low values 0.993 | locus YDL040C, strain nat1, hits give low values 0.993 | locus YDL074C, strain BRE1, hits give low values 0.99 | locus YDL101C, strain DUN1, hits give low values 0.976 | locus YDL134C, strain PPH21, hits give low values 0.969 | locus YDL185W, strain tfp1, hits give low values 0.992 | locus YDL192W, strain arf1, hits give low values 0.983 | locus YDR001C, strain nth1, hits give low values 1 | locus YDR069C, strain doa4, hits give low values 0.993 | locus YDR101C, strain arx1, hits give low values 0.989 | locus YDR137W, strain rgp1, hits give low values 1.02 | locus YDR150W, strain NUM1, hits give low values 0.973 and 1.01 | locus YDR159W, strain sac3, hits give low values 0.94 | locus YDR162C, strain NBP2, hits give low values 0.991 | locus YDR195W, strain ref2 0.956 | locus YDR297W, strain sur2, hits give low values 1 | locus YDR318W, strain mcm21, hits give low values 0.99 | locus YDR334W, strain swr1, hits give low values 1 | locus YDR335W, strain msn5, hits give low values 1.02 | locus YDR388W, hits give low values 0.994 | locus YDR392W, strain spt3, hits give low values 0.977 | locus YDR502C, strain sam2, hits give low values 1 | locus YEL003W, strain gim4, hits give low values 0.997 | locus YEL037C, strain rad23, hits give low values 1.02 | locus YEL061C, strain CIN8 (second series), hits give low values 0.988 | locus YEL061C, strain CIN8, hits give low values 0.991 | locus YER002W, strain NOP16, hits give low values 0.986 | locus YER015W, strain faa2, hits give low values 1 | locus YER016W, strain bim1, hits give low values 1.02 | locus YER110C, hits give low values 0.969 | locus YER111C, strain swi4, hits give low values 1.01 | locus YER155C, strain BEM2 (second series), hits give low values 0.984 | locus YER155C, strain BEM2, hits give low values 1.02 | locus YER167W, strain BCK2, hits give low values 0.995 | locus YFR010W, strain ubp6, hits give low values 0.984 | locus YGL078C, strain dbp3, hits give low values 0.988 | locus YGL086W, strain mad1, hits give low values 0.994 | locus YGL167C, strain pmr1, hits give low values 1.01 | locus YGL173C, strain kem1, hits give low values 0.976 | locus YGL227W, strain vid30, hits give low values 0.998 | locus YGL240W, strain doc1, hits give low values 0.974 | locus YGL248W, strain PDE1, hits give low values 0.978 | locus YGL253W, strain hxk2, hits give low values 1.02 | locus YGR078C, strain PAC10, hits give low values 0.991 | locus YGR135W, strain pre9, hits give low values 0.983 | locus YGR229C, strain SMI1, hits give low values 1 | locus YGR252W, strain gcn5, hits give low values 0.945 | locus YHR013C, strain ard1, hits give low values 1.03 | locus YHR027C, strain rpn1, hits give low values 0.996 | locus YHR030C, strain SLT2, hits give low values 0.986 and 0.989 | locus YHR079C, strain IRE1 (second series), hits give low values 0.994 | locus YHR079C, strain IRE1, hits give low values 1.05 | locus YHR094C, strain hxt1, hits give low values 0.996 | locus YHR129C, strain ARP1, hits give low values 0.993 | locus YHR142W, strain chs7, hits give low values 1.03 | locus YHR200W, strain rpn10, hits give low values 0.989 | locus YIL066C, strain RNR3, hits give low values 0.982 | locus YIL073C, strain SPO22, hits give low values 0.935 | locus YIL125W, strain kgd1, hits give low values 0.995 | locus YIR030C, strain dcg1, hits give low values 0.98 | locus YJL092W, strain hpr5, hits give low values 1.01 | locus YJL095W, strain BCK1 (second series), hits give low values 1.01 | locus YJL095W, strain BCK1, hits give low values 1.02 and 1 | locus YJL115W, strain asf1, hits give low values 1.02 | locus YJL129C, strain trk1, hits give low values 1.04 | locus YJL134W, strain LCB3, hits give low values 0.985 | locus YJL154C, strain vps35, hits give low values 0.996 | locus YJL164C, strain tpk1, hits give low values 0.998 | locus YJL166W, strain qcr8, hits give low values 0.998 | locus YJL168C, strain set2, hits give low values 1 | locus YJL187C, strain SWE1 (second series), hits give low values 0.973 | locus YJR043C, strain POL32, hits give low values 1 | locus YJR066W, strain TOR1, hits give low values 0.968 | locus YJR075W, strain HOC1, hits give low values 0.99 and 1.01 | locus YKL009W, strain mrt4, hits give low values 0.999
